From PubChem
Pf growth 96h: P. falciparum growth inhibition at 96 hours. P. falciparum luciferase reporter growth, 96 h. Potency, µM (highest dose often 28.7 µM), usual class: inhibitors. 320,000 tested, 6.9% active. AID 504834
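P. falciparum expressing integrated firefly luciferase grown in erythrocytes (2% hematocrit, 0.05% parasitemia final) with compounds for 96 hours at 37 C, 5% CO2. Growth inhibition read as loss of luminescence after adding luciferase detection reagent.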
Shiga toxin inh: blocks Shiga toxin action in Vero cells | 290,000 tested, 9.2% active | inhibition, % at 38.7 µM | Vero cells, Shiga toxin protein synthesis inhibition reporter; in the data active = inhibition mostly above about 28%, no sharp cut-off; inactive = mostly below about 43%
HCV inhibitor: inhibitors of hepatitis C virus infection. 340,000 tested, 3.4% active. AID 651820. Potency, µM (top dose mostly 41.8 µM), actives largely listed as inhibitors. Huh7.5.1 HCVcc-Cre infection, luciferase reporter, 44 h
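Infectious HCVcc-Cre (~0.5 moi) was added to cells just after compound, with cells seeded 4 h earlier at 1,000 per well. Luciferase activity after 44 h culture reported infection; substrate was incubated 15 min at room temperature before reading.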
AMA1-RON2 inh: disrupts binding of P. falciparum AMA1 to RON2; Potency, µM (titrated, usually from 58.2 µM), actives largely listed as inhibitors; AlphaScreen AMA1-biotinylated RON2 peptide binding; 360,000 tested, 0.2% active; note: nearly all actives have a fitted effect of over 45% in size
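AMA1 (3D7) with his tag at 25 nM final met compounds first, then biotinylated RON2 peptide at 25 nM; detection used donor plus acceptor beads, 10 µg/mL apiece, read by AlphaScreen after 30 min at room temperature.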
Pf growth 48h: P. falciparum growth inhibition at 48 hours (one generation); Potency, µM (doses to about 28.7 µM), usual class: inhibitors; 310,000 tested, 5.9% active; AID 504832; P. falciparum luciferase growth in erythrocytes, 48 h
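Luciferase-expressing P. falciparum in infected erythrocytes (2% hematocrit, 0.1% parasitemia final) in RPMI 1640/0.5% Albumax were exposed to compound for 48 hours at 37 C, 5% CO2; growth read as luminescence.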
Cycloheximide cs: counter-screen for Shiga toxin inhibitors: cycloheximide protein synthesis inhibition | 300,000 tested, 12% active | cell reporter, cycloheximide protein synthesis inhibition counterscreen | max response, %; in the data active = max response mostly above about 13%, no sharp cut-off; inactive = mostly below about 14%; note: read at 38.3 µM for the half of the compounds with a filed dose
A number is an active result; - = inactive; ? = inconclusive; . = no result shown; [ ] = another dose, or the depositor's remark. In the library only some 21% were active in any assay of this set; here they are far more common. Unless noted, calls come from the whole dose curve; as a rule, active = well fitted curve in the direction sought with a large enough effect; inconclusive = small, poorly fitted or top-dose-only effect, or another doubt; inactive = no such curve, though single readings can be large; an effect the other way counts as inactive or inconclusive.

SMILES	Pf growth 96h	Shiga toxin inh	HCV inhibitor	AMA1-RON2 inh	Pf growth 48h	Cycloheximide cs
COC(=O)CNc1nc(Cl)nc(NC2CCCCC2)n1	5.2µM	-	-	-	-	-
CCN1C(=O)CSC1=Nc1ccc(C(=O)OC)cc1	.	.	.	-	.	.
O=S(=O)(c1ccc(-c2nc3ccccc3s2)cc1)N1CCCC1	-	-	-	-	.	24.0
COC(=O)c1cc(Br)cn1S(=O)(=O)c1ccccc1	-	-	-	-	.	-
CC1(C)C(=O)OC(c2ccccc2)C(C)(C)C1=O (configuration not stated)	-	-	-	-	-	-
CC[C@@]1(O)C(=O)OCc2c1cc1n(c2=O)Cc2cc3c([N+](=O)[O-])cccc3nc2-1	?	.	.	.	8.5µM	.
CCOc1ccc(CNC(=O)c2ccc(Sc3ccc(Cl)cc3)c(NC(C)=O)c2)cc1OC	-	-	13µM	-	-	-
CC1CCN(C(=O)C(=O)Nc2sc3c(c2C(N)=O)CC(C)(C)OC3)CC1	-	-	-	-	-	-
Cc1ccc(-n2c(C)nnc2SCC(=O)NC2CCCC2)cc1	-	-	-	-	-	-
CCCCc1nc2ccccc2c(=O)n1-c1ccccc1[N+](=O)[O-]	-	-	-	-	?	-
Cn1c(=O)c2cc(NC(=O)NCc3ccc(F)cc3)ccc2n1C	.	.	.	-	.	.
Cc1ccc2c(c1)[C@@H]1CN(C)CC[C@@H]1N2C(=O)Nc1cccc(C(F)(F)F)c1	0.828µM	-	10µM	-	.	-
COc1ccc2oc(=O)cc(-c3cc4cccc(OC)c4o3)c2c1	-	-	-	-	-	-
Cc1c(NC(=O)C(C)N(c2ccccc2)S(C)(=O)=O)c(=O)n(-c2ccccc2)n1C (configuration not stated)	-	-	-	-	-	-
CC(C)NC(=O)NC(=O)COC(=O)Cc1c(F)cccc1Cl	-	-	-	-	-	-
CCC1Nc2ncnc(N3CCOCC3)c2N(Cc2ccc(Cl)cc2)C1=O (configuration not stated)	.	.	-	-	.	.
CC1Nc2ncnc(N3CCN(c4ccccc4)CC3)c2N(Cc2ccc(Cl)cc2)C1=O (configuration not stated)	13µM	.	?	-	8.3µM	.
Cc1cc(NC(=O)CSc2nc3c(c(=O)n2-c2ccccc2)SC(C)C3)no1 (configuration not stated)	4.15µM	-	-	-	?	-
Cc1ccc(C)c(NC(=S)NC2CC3CCC(C2)N3Cc2ccco2)c1 (configuration not stated)	11.7µM	-	-	-	?	-
CC(C)(C)C(=O)Nc1cc2nn(-c3ccccc3)nc2cc1Cl	-	86.3	-	-	.	47.5
CCOC(=O)C1=C(C)NC(C)=C(C(=O)OCC)C1C(=O)OCC(=O)NCc1ccccc1	.	.	?	-	.	.
CN1CCN(c2cccc3c2S(=O)(=O)N[C@@H](Cc2ccccc2)CO3)CC1	.	.	.	-	.	.
O=C(c1ccc(Cl)cc1)C1CCCN(Cc2ccon2)C1 (configuration not stated)	?	-	-	-	-	-
COc1ncnc2c1oc1ccccc12	4.65µM	111.9	-	-	-	48.3
CC(C)c1cn(CC[C@@H]2CC[C@@H](NC(=O)C3CCCCC3)[C@@H](CO)O2)nn1	.	.	.	-	.	.
SMILES	Pf growth 96h	Shiga toxin inh	HCV inhibitor	AMA1-RON2 inh	Pf growth 48h	Cycloheximide cs
C#CCOCCOCCOCCNc1nc(N2CCN(C(=O)[C@H]([C@@H](C)CC)n3cc([C@@H](N)CC(C)C)nn3)CC2)nc(N2CCN(C(=O)[C@H]([C@@H](C)CC)n3cc([C@@H](N)CC(C)C)nn3)CC2)n1	1.9µM	-	-	-	1.7µM	-
CCCSc1ncnc2c1oc1ccccc12	?	-	-	-	-	25.0
COC(=O)[C@@H]1CCCN1Cc1c(C(=O)N2CCCCC2)nc2c(C)cccn12	8.28µM	-	-	-	-	-
Cc1ccc(Cn2c(SCC(=O)NCC3CCCO3)nc3ccsc3c2=O)cc1 (configuration not stated)	-	-	8.91µM	-	-	-
CC(=O)c1ccc(N2CCN(C(=O)c3n[nH]c4ccccc34)CC2)cc1	-	-	-	-	?	-
CC(NC(=O)COC(=O)c1cccs1)c1ccccc1 (configuration not stated)	-	-	-	-	-	12
Cn1c(=O)c(C#N)c(-c2ccc(F)cc2)c2cc(C(=O)c3cc(Cl)cc(Cl)c3O)cnc21	?	-	11µM	-	?	-
Cc1ccc(NC2CCCN(C(=O)CCC(=O)c3ccccc3)C2)cc1C (configuration not stated)	-	-	-	-	?	-
O=S(=O)(c1cccc(-c2csc(-c3cccnc3)n2)c1)N1CCOCC1	?	-	?	-	?	-
O=C(C1CCCN(c2ncnc3c2nc2n3CCCCC2)C1)N1CCN(c2ccccc2)CC1 (configuration not stated)	?	-	?	-	?	-
Cc1cc(C)c(-c2nc3ccccc3s2)[nH]1	-	96	-	-	-	32
Cc1cccc2cc(/C=N/NC(=O)[C@H]3C[C@@H]3c3ccccc3)c(Cl)nc12	-	-	-	-	-	-
Cc1ccc(OP(=O)(Nc2cccc(C)c2)Oc2ccc(C)cc2)cc1	-	-	?	-	?	-
O=C1NC(=Nc2cccc(O)c2)S/C1=C\c1cccnc1	6.6µM	-	-	-	?	-
CCOC(=O)[C@H]1[C@H]2COc3ccc(Br)cc3[C@@H]2N2C(=O)CN(Cc3ccco3)C(=O)[C@@]12C	?	.	-	-	?	.
CCOC(=O)C1=C(C)NC(C)=C(C(=O)OCC)C1C(=O)OCC(=O)NC(C)c1ccccc1 (configuration not stated)	13µM	.	?	-	?	.
O=c1[nH][nH]c(=S)n1-c1ccccc1C(F)(F)F	-	-	.	.	-	-
COc1cc(/C=C/CNC[C@H]2O[C@@H](n3cc(C)c(=O)[nH]c3=O)C[C@@H]2O)ccc1O	.	.	.	-	.	.
Cc1ccc(CNC(=O)Cn2nnc(C(=O)Nc3cc(C)ccc3C)c2N)cc1	-	-	-	-	-	-
Cc1ccc2c(c1)C1CN(C)CCC1N2C(=O)c1cn(-c2ccccc2)nc1-c1ccccc1 (configuration not stated)	?	-	?	-	13.1µM	-
O=C(CSc1ncnc2c1oc1ccccc12)Nc1cccc(Cl)c1	-	-	?	-	-	9.2
